Reference: PubChem BioAssay (NCATS)
Several values for one entry are separate records, joined by “and”; a condition that tells them apart may be missing. Identical values can stand only once. Records with an inconclusive call do not appear. Unmarked numbers belong to inactive results. Activity calls are given as the source filed them. Unless noted, calls follow the shape of the full dose curve.

What follows are compounds tested against Bile acid receptor (Homo sapiens) (UniProt Q96RI1) (assay: qHTS assay for small molecule antagonists of farnesoid X receptor signaling (AID 588526; also: potency is read from the fitted curve at half-maximal effect; as to activity change, negative = inhibition: % is scaled to controls: 0 for no effect and ±100 for the full control effect)). Settings: HEK293T FXR-UAS-bla, beta-lactamase ratio, antagonist mode; series mostly up to 76.7 µM; activity change, negative = inhibition: at the top concentration.
Bile acid receptor (Homo sapiens), sequence (Q96RI1 whole entry, looked up): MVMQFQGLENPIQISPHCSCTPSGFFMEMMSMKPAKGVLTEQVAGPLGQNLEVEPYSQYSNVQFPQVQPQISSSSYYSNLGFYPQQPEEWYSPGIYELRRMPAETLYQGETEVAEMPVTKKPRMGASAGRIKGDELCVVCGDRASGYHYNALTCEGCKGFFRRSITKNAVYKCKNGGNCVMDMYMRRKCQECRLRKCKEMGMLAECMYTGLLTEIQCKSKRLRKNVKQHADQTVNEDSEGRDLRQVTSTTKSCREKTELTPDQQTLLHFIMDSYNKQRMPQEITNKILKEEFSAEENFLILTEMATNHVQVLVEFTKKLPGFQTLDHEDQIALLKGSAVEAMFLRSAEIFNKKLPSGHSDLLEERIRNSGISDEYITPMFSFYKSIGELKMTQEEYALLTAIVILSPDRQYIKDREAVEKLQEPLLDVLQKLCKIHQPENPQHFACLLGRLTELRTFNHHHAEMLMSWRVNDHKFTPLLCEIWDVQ
In short: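 Concentration-response titrations were fitted to the Hill equation for half-maximal inhibition and maximal response, with data normalised to 50 uM chenodeoxycholic acid and DMSO control wells. Cells: FXR-UAS-bla HEK293T, dialyzed FBS.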

Compound | activity change, negative = inhibition [%] | Potency
CCCCCCCCCCCCc1ccccc1 | 5.13 | 
CCCCCCCCCCCC(=O)OC |  | 20 µM (active)
CCOC(=O)c1ccccc1C | -5.91 | 
CCCC/C=C\CCCCCCCCCC=O | 1.07 | 
Oc1ccc(C(c2ccc(O)cc2)C(Cl)(Cl)Cl)cc1 | 5.54 | 
CCCCCCCCCCCCCCCO | -12.9 | 
O=S(=O)(O)c1cc(S(=O)(=O)O)c2c(N=Nc3ccccc3)c(O)ccc2c1 | -4.69 | 
Cc1ccc(C(C)(C)C)c(O)c1 | 3.65 | 
CC(COc1ccc(C(C)(C)C)cc1)OS(=O)OCCCl (stereo unspecified) | 1.65 | 
CCOC(=O)NCCOc1ccc(Oc2ccccc2)cc1 | -15.6 | 
O=C(O)CCCCCCC(=O)O | -3.76 | 
CC(C)C[C@H](NC(=O)OCC1c2ccccc2-c2ccccc21)C(=O)O | -3.32 | 
COC(=O)CCSCCC(=O)OC | -2.04 | 
CC(C)(C)[C@H](O)[C@H](Cc1ccc(Cl)cc1)n1cncn1 |  | inactive
CCOC(=O)[C@H](C)Oc1ccc(Oc2nc3ccc(Cl)cc3o2)cc1 | -8.86 | 
COCCOCCOCCOC | -2.84 | 
CCCCCCC(O)CCCCCCCCCCC(=O)O (stereo unspecified) | -9.05 | 
CCCCCCC(C)(C)S | 10.2 | 
CCC(C)OC(=O)N1CCCCC1CCO (stereo unspecified) | 0.399 | 
CCCCCCCCCC(=O)OC | -2.28 | 

The compounds below were run against Glucocorticoid receptor (Homo sapiens) (UniProt P04150) (assay: qHTS assay for small molecule agonists of glucocorticoid receptor signaling (AID 588532; active = well fitted curve in the direction sought with a large enough effect in the signal ratio, with a control signal flat; the % refers to the signal ratio;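 also: 100% = dexamethasone at 0.1 µM and 0% = DMSO only wells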)). Settings: HeLa MMTV-bla, beta-lactamase ratio, agonist, 18 h; active compounds read high; percent of dexamethasone control, DMSO zero.
Glucocorticoid receptor (Homo sapiens), sequence (P04150 whole entry, looked up): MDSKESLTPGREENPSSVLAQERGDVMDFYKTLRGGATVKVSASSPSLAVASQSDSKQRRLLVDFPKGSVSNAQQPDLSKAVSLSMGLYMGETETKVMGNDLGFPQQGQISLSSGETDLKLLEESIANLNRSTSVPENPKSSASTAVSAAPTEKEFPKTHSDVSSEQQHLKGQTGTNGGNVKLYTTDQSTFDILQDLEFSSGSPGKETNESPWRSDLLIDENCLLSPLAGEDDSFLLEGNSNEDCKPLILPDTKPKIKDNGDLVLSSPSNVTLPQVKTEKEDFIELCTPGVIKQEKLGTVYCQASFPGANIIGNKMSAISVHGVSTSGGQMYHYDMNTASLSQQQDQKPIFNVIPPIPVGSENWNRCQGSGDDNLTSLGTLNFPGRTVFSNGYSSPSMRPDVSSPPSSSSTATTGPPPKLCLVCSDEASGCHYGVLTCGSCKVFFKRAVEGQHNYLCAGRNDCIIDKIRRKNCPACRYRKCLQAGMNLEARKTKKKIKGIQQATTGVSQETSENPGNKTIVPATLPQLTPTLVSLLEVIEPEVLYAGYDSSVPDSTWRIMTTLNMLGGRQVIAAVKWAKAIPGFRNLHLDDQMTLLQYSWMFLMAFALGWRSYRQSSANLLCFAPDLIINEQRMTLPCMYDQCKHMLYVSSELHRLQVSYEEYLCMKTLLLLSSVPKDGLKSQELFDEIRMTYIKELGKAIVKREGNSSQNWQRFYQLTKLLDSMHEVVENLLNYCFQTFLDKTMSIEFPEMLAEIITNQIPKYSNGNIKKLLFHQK
In short: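 MMTV-bla HeLa, beta-lactamase reporter; medium with 1% charcoal/dextran-stripped FBS; cpds up to 92 uM, 18 h, 37 C; CCF4 readout 460/530 nm; Hill fit → EC50, efficacy vs 0.1 uM dexamethasone = 100%.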

Compound | activation
CC(C)CCCCCCCCCCCCCCC(=O)O | -9.44%
C=CCOc1nc(OCC=C)nc(OCC=C)n1 | -1.63%
CCCCCCCCCCCC(=O)OC | -11.5%
CCOC(=O)c1ccccc1C | 10.9%
CCCCCCCCCCCC[N+](C)(C)C | -4.8%
CCCCCCCCCCCCN | -4.12%
CCC(O)OCCCOC (stereo unspecified) | -7.43%
C=CCCCCCCCCCC | -14.2%
CCCCCCCCCCCCCCC | -6.59%
Oc1ccc(C(c2ccc(O)cc2)C(Cl)(Cl)Cl)cc1 | 1.17%
CC(C)(N=C=O)c1cccc(C(C)(C)N=C=O)c1 | 9.9%
CC(C)C(=O)OC(=O)C(C)C | -15%
CC1=CC(=O)CC(C)(C)C1 | -9.62%
CCCCCCCC/C=C\CCCCCCCCO | -0.954%
CCCCCCCC[Si](OCC)(OCC)OCC | -8.51%
COc1cc(Cl)c(OC)cc1N | -0.0557%

Compound | activation
CCOC(=O)C(C)Oc1ccc(Oc2nc3ccc(Cl)cc3o2)cc1 (stereo unspecified) | 19.6%
O=C(O)CCCCCCC(=O)O | -13.8%
CC(C)CCCCOC(=O)c1ccccc1C(=O)OCCCCC(C)C | -8.95%
COC(OC)(C(=O)c1ccccc1)c1ccccc1 | -8.93%
CC(C)C[C@H](NC(=O)OCC1c2ccccc2-c2ccccc21)C(=O)O | -5.5%
COC(=O)CCSCCC(=O)OC | 8.88%
CC(C)(C)[C@H](O)[C@H](Cc1ccc(Cl)cc1)n1cncn1 | -0.93%
CCOC(=O)[C@H](C)Oc1ccc(Oc2nc3ccc(Cl)cc3o2)cc1 | 0.281%
COCCOCCOCCOC | -5.4%
CCCCCCC(O)CCCCCCCCCCC(=O)O (stereo unspecified) | -3.25%
CCOCCOCCOC(C)=O | -7.35%
CCOCCOCCOCC | -5.25%
CCOc1ccc(NC(=O)OC(C)C)cc1OCC | -6.81%
CCCCCCC(C)(C)S | -11%
CC(C)Nc1nc(N)nc(Cl)n1 | -6.58% and -7.33%
